{
  "source": "PubChem BioAssay (NCATS)",
  "note": "Inconclusive results are not listed. Entries that show only a call come without a potency. Active and inactive are the calls of the source. Calls come from the whole dose curve; as a rule, active = well fitted inhibition curve with a large enough effect; inconclusive = small, poorly fitted or top-dose-only effect; inactive = no such curve, though single readings can be large or run the other way. Potency is the fitted concentration of half-maximal effect.",
  "data": [
    {"assay": "Primary qHTS for inhibitors of nuclear receptor binding SET domain protein 2 (NSD2) in an RCH-ACV wild type WT cells (2C) (AID 1645877); note: nearly all actives have a fitted effect of over 70% in size", "conditions": "RCH-ACV NSD2 WT (2C) viability, CellTiter-Glo, 72 h; series mostly up to 44.9 µM", "values": [
      {"smiles": "CCCCC(CC)COC(=O)/C=C/c1ccc(OC)cc1", "note": "(configuration not stated)", "Potency": "inactive"},
      {"smiles": "Cc1cc(-c2ccccc2)nnc1NCCN1CCOCC1", "Potency": "inactive"},
      {"smiles": "O=C(O)c1ccc(S(=O)(=O)N(Cl)Cl)cc1", "Potency": "inactive"},
      {"smiles": "NC(=O)n1c(O)c(C(=O)c2cccs2)c2cc(Cl)ccc21", "Potency": "inactive"},
      {"smiles": "C[N+]1(CC2COC(c3ccccc3)(C3CCCCC3)O2)CCCCC1", "note": "(configuration not stated)", "Potency": "21.1 µM (active)"},
      {"smiles": "CC(=O)Nc1ncc([N+](=O)[O-])s1", "Potency": "inactive"},
      {"smiles": "CCOc1ccccc1OCCN[C@H](C)Cc1ccc(OC)c(S(N)(=O)=O)c1", "Potency": "inactive"},
      {"smiles": "C#C[C@]1(O)CC[C@H]2[C@@H]3[C@H](C)CC4=C(CCC(=O)C4)[C@H]3CC[C@@]21C", "Potency": "21.1 µM (active)"},
      {"smiles": "CC(C(=O)O)c1cccc(Oc2ccccc2)c1", "note": "(configuration not stated)", "Potency": "inactive"},
      {"smiles": "COc1ccc(CN(CCN(C)C)c2ncccn2)cc1", "Potency": "inactive"},
      {"smiles": "CC(=O)NO", "Potency": "inactive"},
      {"smiles": "CC1CCc2c(N3CCC(O)CC3)c(F)cc3c(=O)c(C(=O)O)cn1c23", "note": "(configuration not stated)", "Potency": "inactive"},
      {"smiles": "CCCCCCCCCCCCSCCOCCO", "Potency": "inactive"},
      {"smiles": "O=[N+]([O-])c1ccc(/C=N\\O)o1", "Potency": "inactive"},
      {"smiles": "c1ccc(CC2=NCCN2)cc1", "Potency": "5.31 µM (active)"},
      {"smiles": "CC[C@]12CCCN3CCc4c(n(c5ccccc45)C(=O)C1)[C@@H]32", "Potency": "5.96 µM (active)"},
      {"smiles": "CC(=O)Nc1ccc(CC(=O)O)cc1", "Potency": "inactive"}
    ]}
  ]
}
